Bioassay records deposited in PubChem by The Scripps Research Institute Molecular Screening Center.
This is a sample that favours compounds with a hit; in the whole collection about 4.2% have one here.
ssDAF12 agonist: S. stercoralis DAF-12 activation, primary screen; AID 652126; hit rate 1% among 370,000; activation, % at 6.8 µM; HEK293 ssDAF-12/GRIP1 lit1-tk-luc reporter, luminescence; % of 3 µM dafachronic acid response;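 active = activation above the mean over all tested compounds plus 3 SD, cut at about 0.9% in these data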;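 also: 0% = DMSO-only wells and 100% = 3 µM delta7-dafachronic acid wells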
hcDAF-12 act: activates DAF-12 receptor from parasite H. contortus; HEK293 hcDAF-12 lit1-tk-luc reporter, luminescence; 0% DMSO, 100% Δ7-dafachronic acid; activation, % at 6.8 µM; hit rate 1.4% among 370,000;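 active = activation above the mean of all tested compounds plus 3 SD, cut at about 5.5% in these data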;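 also: 100% = response to 3 µM Δ7-dafachronic acid high control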
hgDAF12 agonist: agonists of H. glycines DAF-12 nuclear receptor; AID 687014; HEK293 GAL4-hgDAF12 UAS-luciferase reporter, agonist luminescence; normalized to butyrate control; hit rate 1.8% among 370,000; activation, % at 6.8 µM;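 active = activation above a cutoff set at the mean of all screened compounds plus 3 SD, cut at about 10% in these data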;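 also: 0% = DMSO wells and 100% = sodium butyrate wells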
DAX1 StAR inh: blocks DAX1 repression of SF-1 activated StAR promoter. hit rate 1.1% among 370,000. HEK293T StAR-luciferase reporter, SF-1/DAX-1 repression relief. AID 652010. inhibition, % at 6.8 µM;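 active = inhibition above the mean over all tested compounds plus 3 SD, cut at about 3.6% in these data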;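 also: 0% = DAX-1 cells with DMSO and 100% = cells lacking DAX-1 with DMSO; higher inhibition means more luminescence from relief of DAX-1 repression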
SMARCA2 activ: SMARCA2 function activation, primary screen; MG213 cells, MMTV-luciferase reporter, dexamethasone, overnight; activation, % at 9.1 µM; hit rate 1% among 370,000; in the data active = activation above about 7.8%;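 also: 0% = vehicle wells and 100% = reference activator wells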
DAX1 conf: NR0B1 (human) inhibition, confirmation; shares compounds with DAX1 StAR inh; HEK293T StAR-promoter luciferase reporter, SF-1/DAX-1 repression; inhibition, % at 6.8 µM; hit rate 87% among 2,400; AID 652134;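 active = inhibition above the average of every tested compound plus 3 SD, cut at about 3.8% in these data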;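 also: 0% = DAX-1 cells with DMSO and 100% = no DAX-1 control cells with DMSO; active compounds raise luminescence by relieving repression of the StAR reporter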
Target sequence (P51843 whole entry, looked up): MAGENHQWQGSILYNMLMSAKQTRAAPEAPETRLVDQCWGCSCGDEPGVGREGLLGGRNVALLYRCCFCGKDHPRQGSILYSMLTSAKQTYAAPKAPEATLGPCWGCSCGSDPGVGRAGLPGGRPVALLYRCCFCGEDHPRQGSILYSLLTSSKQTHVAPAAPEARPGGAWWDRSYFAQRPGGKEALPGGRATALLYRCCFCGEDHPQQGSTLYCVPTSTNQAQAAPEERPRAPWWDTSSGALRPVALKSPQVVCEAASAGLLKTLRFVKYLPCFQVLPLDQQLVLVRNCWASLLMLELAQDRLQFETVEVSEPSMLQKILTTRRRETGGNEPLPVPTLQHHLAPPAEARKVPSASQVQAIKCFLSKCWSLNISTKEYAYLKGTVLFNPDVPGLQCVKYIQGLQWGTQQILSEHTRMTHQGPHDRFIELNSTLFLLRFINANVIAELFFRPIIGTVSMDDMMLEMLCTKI
SF1 mutant ctr: counter-screen for DAX1 inhibitors: nonselective inhibitors with SF-1 AF2 mutant | shares compounds with DAX1 StAR inh | HEK293 StAR-luciferase, luminescence | inhibition, % at 6.8 µM | hit rate 78% among 2,400;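 active = inhibition above the mean of all tested compounds plus 3 SD, cut at about 3% in these data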;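 also: 0% = DAX-1 transfected cells with DMSO and 100% = cells without DAX-1 with DMSO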
The depositor's hits bear a star; . = no result shown.

SMILES	ssDAF12 agonist	hcDAF-12 act	hgDAF12 agonist	DAX1 StAR inh	SMARCA2 activ	DAX1 conf	SF1 mutant ctr
Cc1cccc(C)c1-n1nnnc1C1(C)CCC(=O)N1Cc1cccnc1 (stereo unspecified)	-1	0	1	0	1	.	.
C=CCN(C(=O)c1oc2c(Cl)cc(C)cc2c1C)C1CCS(=O)(=O)C1 (stereo unspecified)	0	1	6	5.2*	4	6.1*	4.0*
C=CCN(CC#Cc1ccccc1)Cc1ccc(OC)cc1OC	-1	-1	1	-2	0	.	.
CCOC(=O)c1c(C)[nH]c(N=Nc2cccc(C)c2)c1C	1	2	10	4.6*	-1	8.8*	3.9*
CC1CCN(c2ccc(-c3cccc(NC(=O)c4ccco4)c3)nn2)CC1	0	3	10	8.0*	6	11*	3.4*
COC(=O)C[C@@H]1CC[C@@H]2[C@@H](COc3ccc(NC(C)=O)cc3C(=O)N2C)O1	-1	1	5	0	-1	.	.
COc1ccc(N2C(=O)c3ccccc3S2(=O)=O)cc1	-2	-3	3	-1	1	.	.
Cc1cccc(CNC(=O)NC2CCCCN(Cc3cccc(Cl)c3)C2=O)c1 (stereo unspecified)	-2	-4	-2	-2	-5	.	.
COc1ccc(CNC(=O)C2Cc3c(-c4cccc(F)c4)ccnc3O2)cc1OC (stereo unspecified)	-2	-1	0	0	-2	.	.
COC(=O)[C@@]12C[C@@H](CC(=O)NCc3ccc(C)o3)C(=O)N(CCc3ccc(OC)c(OC)c3)C1=CCC(C)(C)C2	-1	0	0	5.8*	-4	2	1
Cc1cc(C)cc(C(=O)O/N=C(\N)c2ccc(Br)cc2)c1	-1	2	0	0	-3	.	.
C=CCNc1nc(NCc2ccc(NC(C)=O)cc2)c2sc(-c3ccccc3)cc2n1	2.0*	1	12*	6.4*	-1	7.8*	5.7*
CCOc1ccc(NC(=O)c2ccco2)cc1S(=O)(=O)N1CCCC1	0	0	-1	5.1*	-1	3	1
CN1C2=N[C@H](c3ccccc3Br)CC(=O)N2/C(=C\c2ccccc2)[C@@H]1c1ccccc1	-1	2	-2	.	.	.	.
O=C(NCC1CCCO1)c1ccc(-c2ccccc2Cl)o1 (stereo unspecified)	0	3	13*	7.3*	2	11*	6.0*
Fc1ccc(NC(=S)Nc2cccc3ccccc23)cc1F	0	4	2	1	2	.	.
COc1cccc(NC(=O)n2ccc3ccc(-c4ccc5cc[nH]c5c4)cc32)c1	-1	-1	1	-2	-1	.	.
COC(=O)c1ccccc1NC(=S)NC(=O)c1ccc2c(c1)OCO2	0	2	1	0	1	.	.
CCCn1c(=O)c2c(ncn2C)n(CCC)c1=O	-1	-1	1	0	3	.	.
CCCCCCCCN1C(=O)[C@@H](CC(=O)NCCc2ccccc2OC)C[C@@]2(C(=O)OC)C1=C[C@H](C1CCCC1)O[C@@H]2C	-1	0	0	0	-3	.	.
COc1ccc(C=C2CCc3ccccc3C2=O)cc1	0	3	2	6.6*	2	7.2*	-6
Cc1cccnc1NC(=O)COc1ccc2c(c1)CCC2	1.0*	1	9	6.1*	2	4.7*	2
CN1Cc2nnn(Cc3ccccc3)c2-c2cc(N3CCCCC3)ccc2S1(=O)=O	-2	-2	-2	1	8	.	.
CCCC(=O)OC[C@H]1CN(C2CCCC2)S(=O)(=O)c2c(F)cccc2O1	0	3	-1	2	-2	.	.
O=C(N/N=C/c1ccc2cccnc2c1)c1ccco1	0	3	12*	5.0*	5	14*	7.2*
Cc1ccc(NC(=O)COc2ccc3c(c2)CCC3)nc1	0	0	11*	5.1*	3	8.4*	3.5*
